Our source for the inhibition values is PubChem BioAssay AID2235 (The Scripps Research Institute Molecular Screening Center, 2010).

In all, about 320,000 compounds went through this assay and about 2,800 (0.88%) were called active.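 Rule for the calls: active = inhibition above the mean inhibition of all tested compounds plus 3 SD, computed separately for each screening campaign (cut at about 15% in these data); inactive = the rest.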 The list comes from a sample in which actives are over-represented; it also holds similar structures and randomly drawn compounds.

What is called inhibition is the change of the read-out against control, counted positive when it falls.

For the test, the target named is Serine/threonine-protein phosphatase PP1-alpha catalytic subunit (Homo sapiens) (UniProt P62136). The experiment in a line: PP1-alpha phosphatase inhibitors, primary screen, counter-screen for PP5 inhibitor project, biochemical, fluorescence, OMFP substrate, single point (AID 2235). As to conditions: purified PP1alpha, at 6.7 µM, active compounds read high.
Chain of Serine/threonine-protein phosphatase PP1-alpha catalytic subunit (Homo sapiens) (P62136 whole entry, looked up): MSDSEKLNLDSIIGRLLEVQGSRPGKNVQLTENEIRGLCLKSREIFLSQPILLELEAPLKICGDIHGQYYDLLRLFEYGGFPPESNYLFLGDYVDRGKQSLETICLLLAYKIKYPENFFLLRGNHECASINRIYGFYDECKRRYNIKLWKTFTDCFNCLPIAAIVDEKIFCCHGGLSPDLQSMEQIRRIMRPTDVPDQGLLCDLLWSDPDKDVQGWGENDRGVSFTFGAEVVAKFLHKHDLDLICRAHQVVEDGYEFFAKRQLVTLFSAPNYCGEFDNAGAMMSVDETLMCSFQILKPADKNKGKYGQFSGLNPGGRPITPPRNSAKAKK
Regarding `CCc1ccc(-c2nn(-c3ccccc3C)cc2C(=O)N2CCN(C3CCS(=O)(=O)C3)CC2)cc1` (stereo unspecified), the inhibition was -1.65% (inactive). Regarding `CC(=O)Nc1ccc(SC[C@H](Cc2ccccc2)N2CC[C@@H](C)CCC2=O)cc1`, the inhibition was 2.41% (inactive). As for `CC(=O)c1ccc(N2CCN(C(=O)C3CCN(S(=O)(=O)c4ccc5c(c4)CC(C)N5C(=O)C4CC4)CC3)CC2)cc1` (stereo unspecified), the figure is 8.74% (inactive); as for `Cc1cccc(N(Cc2ccccc2)C(=O)c2ccccc2F)c1`, 0.11% (inactive).

In the case of `Cc1ccccc1/C=C\c1nc(O)c([N+](=O)[O-])c(=O)[nH]1`, the inhibition was -3.61% (inactive). Take `Cc1ccc(NC(=O)N2CCC(c3nc4c(nnn4Cc4c(F)cccc4Cl)c(=O)[nH]3)CC2)cc1`: the inhibition is 4.5% (inactive).

For the molecule `Cc1cnc(C(=O)N2CCCC(C(=O)c3ccc(C(F)(F)F)cc3)C2)cn1` (stereo unspecified), the inhibition is -4.22% (inactive). For `C=C(Br)Cn1c(CCCC)nc2ccccc21`, the inhibition is -2.53% (inactive). As for `Cc1sc(NC(=O)C2C3CCC(O3)C2C(=O)O)c(C(=O)OC(C)C)c1-c1ccc(Cl)cc1` (stereo unspecified), the inhibition is 10.9% (inactive).

Turning to `CCOc1cccc(-c2nn3c(-c4ccccn4)nnc3s2)c1`, the inhibition is 16.3% (active). As for `CCn1cc(CN2CCCC(CNS(=O)(=O)Cc3ccccc3)C2)cn1` (stereo unspecified), the figure is 0.72% (inactive); as for `c1ccc(-c2cc(-c3nnc4sc(-c5ccccn5)nn34)[nH]n2)cc1`, 14% (inactive); as for `C#CCOCCOCCOCCNc1nc(N2CCN(C(=O)Cn3cc(CCCCN)nn3)CC2)nc(N2CCN(C(=O)[C@H](CCCCN)n3cc(CCC(=O)O)nn3)CC2)n1`, -0.58% (inactive). As for `CCOC(=O)Cn1c(-c2cccnc2Cl)nc2ccccc21`, the figure is 2.18% (inactive); as for `CN(C(=O)CSc1nnc(-c2n[nH]c3ccccc23)o1)c1ccccc1`, -3.45% (inactive). Regarding `CN(C)/C=C(/C(=O)c1ccc(Cl)cc1)S(=O)(=O)c1ccccc1`, the inhibition is 0.05% (inactive). As for `Cc1ccc(-n2c(SCC(=O)N/N=C/C=C/c3ccccc3[N+](=O)[O-])nc3ccccc3c2=O)cc1`, the inhibition was 16.8% (active). Turning to `COc1cc(C2C(C(=O)c3ccco3)=C(O)C(=O)N2c2cc(C)on2)ccc1OCc1ccccc1` (stereo unspecified), the inhibition was 13.9% (inactive). As for `N=c1c2c3c(sc2nc2n1CCCCC2)CCCC3`, the figure is -1.9% (inactive). As for `CCCNC(=O)c1ccc(N2CCC3(CC2)CC(c2cccc(Br)c2)=NO3)c(NC(=O)c2ccco2)c1`, the figure is 15.6% (active); as for `CC1=C(C(N)=O)C(c2ccc(Br)cc2)n2ncnc2N1` (stereo unspecified), 1.51% (inactive). As for `CCn1c(=O)c(C(=O)NCc2ccc3c(c2)OCO3)c(O)c2ccccc21`, the figure is -4.95% (inactive); as for `COCCC(=O)N1CCC(Oc2ccc(C(=O)NCc3ccon3)cc2)CC1`, -0.97% (inactive). For `O=C(NCC(c1ccco1)N1CCc2ccccc2C1)c1ccccc1Cl` (stereo unspecified), the inhibition is -5.84% (inactive). For `O=C(Nc1ccccc1N1CCN(C(=O)c2ccccc2)CC1)c1ccco1`, the inhibition was 0.05% (inactive). On to `COCC(=O)Nc1c(I)c(C(=O)NCC(O)CO)c(I)c(C(=O)N(C)CC(O)CO)c1I` (stereo unspecified), for which the inhibition was -5.4% (inactive).

`N#Cc1c(-c2ccccc2)nc(SCc2cccc(C(F)(F)F)c2)[nH]c1=O`: the inhibition is 22.1% (active). For `COc1ccc(/C=N/NC(=O)Nc2ccc3nsnc3c2)c(OC)c1`, the inhibition is 15.8% (active).

Regarding `COC(=O)c1ccc(-n2cnc3ccccc32)nc1`, the inhibition was 1.21% (inactive). As for `O=C(Nn1c(SCc2ccc([N+](=O)[O-])cc2)nc2ccccc2c1=O)c1ccc(F)cc1`, the figure is 15.9% (active). With `CCc1cccc(NC(=O)COC(=O)C2CCN(c3ccc(C(F)(F)F)cn3)CC2)c1`, the inhibition was 3.82% (inactive). As to `CCOC(=O)Cc1cc(=O)[nH]c(=O)[nH]1`, the inhibition is -3.59% (inactive).

As for `CCn1cc(C(=O)NC2CCCCCC2)c(=O)c2cc(S(=O)(=O)N3CCCCC3)ccc21`, the inhibition is -1.18% (inactive).

`Cc1nn(C)cc1CNC(=O)Nc1ccc(Cl)cc1`: the inhibition is -6.68% (inactive). As to `Cc1nc2ccccc2c(=O)n1NC(=O)c1ccc(Cl)c([N+](=O)[O-])c1`, the inhibition is 2.24% (inactive). In the case of `COC(=O)C1=C(O)/C(=C/c2ccc(OCC(=O)Nc3ccccc3)cc2)N=C1C`, the inhibition was 1.71% (inactive). As for `CCC(=O)NC(=Nc1nc2ccccc2s1)NC(=O)CC`, the figure is -4.21% (inactive). Consider `COC(=O)Cn1cc(/C=C/[N+](=O)[O-])c2ccccc21`, for which the inhibition was -3.58% (inactive). With `O=C(CCN1C(=O)[C@@H]2Cc3ccccc3CN2C1=O)NCCc1ccccc1`, the inhibition was -2.43% (inactive). Turning to `N=c1c2c(-c3ccccc3)c(-c3ccccc3)n(Cc3ccccc3)c2ncn1CCCO`, the inhibition was 7.81% (inactive).

As to `CC(C)(C)c1ccc(Oc2ccc(N)cc2)cc1`, the inhibition is 1.18% (inactive).

For `COc1ccc(NC(=O)c2cc(-c3ccc(C)o3)nc3ccccc23)cc1`, the inhibition was -1.75% (inactive). On to `O=C(CN1CCc2ccccc21)NC(c1ccccc1)c1ccccc1`, for which the inhibition was 17.5% (active). For the molecule `COc1ccc(NC(=O)CNC(=O)Cc2ccccc2)cc1OC`, the inhibition is -3.57% (inactive).

On to `Cc1onc(-c2ccccc2Cl)c1C(=O)NCCn1ccc2ccccc21`, for which the inhibition is 0.26% (inactive). With `O/N=C(\c1ccc2c(c1)OCCO2)C1CCCCC1`, the inhibition was 0.46% (inactive).

Turning to `O=Cc1c(Cl)cccc1Cl`, the inhibition was -3.41% (inactive).

As to `O=C(/C=C/c1cccc([N+](=O)[O-])c1)N1CCN(Cc2ccccc2)CC1`, the inhibition was 1.31% (inactive). In the case of `COc1cccc(NC(=O)C(Sc2nnnn2C)c2ccccc2)c1` (stereo unspecified), the inhibition was -7.84% (inactive). As for `CCN(CCCNC(=O)c1ccc2c(c1)NC(=O)CN2C)c1cccc(C)c1`, the figure is -0.43% (inactive). As for `COc1ccc(C2C(C(C)=O)=C(O)C(=O)N2CCc2c[nH]c3ccccc23)cc1` (stereo unspecified), the inhibition is 18.3% (active). Take `Cc1noc(/C=C/c2ccco2)c1S(=O)(=O)N1CCC(C(=O)N2CCc3ccccc32)CC1`: the inhibition is 15.4% (active). In the case of `Cc1ccc(-n2nc3ccc(NC(=O)/C=C/c4ccco4)cc3n2)cc1C`, the inhibition was 19.2% (active). Take `Cc1ccccc1/[N+]([O-])=C/c1ccncc1`: the inhibition was -3.82% (inactive). As for `Oc1ccc(C2Nc3cccc4cccc(c34)N2)cc1`, the figure is 30.9% (active); as for `COC(=O)CCCC1=CC2=C(c3ccccc3)C(=O)C(C)(OC(=O)C3CCCC3)C(=O)C2=CN1c1ccc(OC)cc1` (stereo unspecified), -4.53% (inactive).
